Hit rate of the full screen: of about 310,000 compounds, about 11,000 (3.5%) were called active. Not shown: some 4% with an inconclusive outcome. For the sample, actives were picked, then their nearest neighbours and some compounds at random. Values without a mark were called inactive. Calls come from the whole dose curve; as a rule, active = well fitted inhibition curve with a large enough effect; inconclusive = small, poorly fitted or top-dose-only effect, or another doubt; inactive = no such curve, though single readings can be large or run the other way.
Biological target: 4'-phosphopantetheinyl transferase ffp (Bacillus subtilis) (UniProt Q9F4F7)
Experiment: qHTS Assay for Inhibitors of Bacillus subtilis Sfp phosphopantetheinyl transferase (PPTase);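 note: the enzyme is Sfp with the accession as filed and its product quenches rhodamine fluorescence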;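 for largest response in the series, negative = inhibition: 0% = enzyme reaction without inhibitor and -100% = no enzyme wells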
Conditions: Biochemical Sfp PPTase activity
Text: Assay Submitter: Michael Burkart, University of California, San Diego
Screening Center PI: Austin, C.P.
Screening Center: NIH Chemical Genomics Center [NCGC]
The covalent attachment of a phosphopantetheinyl (4'-PP) arm to a variety of synthases and other proteins is a key posttranslational protein modification. The 4'-PP is installed on the proteins post-translationally from coenzyme A (CoA) on a conserved serine residue by action of phosphopantetheinyl transferase (PPTase) enzymes. Phosphopantetheinylation is essential for synthase activity, and removal of the PPTase gene precludes natural product synthesis in microorganisms, or in the case of fatty acid biosynthesis, renders the organism unviable. PPTase enzymes belong to a distinct structural superfamily. Within bacteria, these enzymes are grouped into two classes based upon primary structure, the AcpS-Type and Sfp-Type PPTases.
Sfp-type PPTases, corresponding to an activator of surfactin production in Bacillus subtilis, are responsible for modifying type I polyketide and nonribosomal peptide synthases of prokaryotes. Sfp-type PPTases are responsible for the activation of a variety of pathogen-associated virulence factors. Among these compounds are toxins such as mycolactone from Mycobacterium ulcerans, siderophores such as vibriobactin from Vibrio cholerae or mycobactin from Mycobacterium tuberculosis, as well as the mycolic acids which form the waxy cell wall of Mycobacteria. The biosyntheses of these natural products are considered attractive targets for drug design.
In search of small molecule Sfp-PPTase inhibitors, a fluorescence quenching assay was developed for detection of Bacillus subtilis Sfp-PPTase enzymatic activity in a miniaturized high-throughput format. The consensus ybbr acceptor peptide […] was N-terminally labeled with Black Hole Quencher-2 (BHQ-2) and used in combination with rhodamine-labeled coenzyme A as a co-substrate.
Inhibition of Sfp-PPTase was detected by recording the fluorescence intensity change over a 30-minute reaction period at a 525 nm excitation and 598 nm emission. Reagents were supplied by Michael Burkart and Timothy Foley, University of California at San Diego.
This BioAssay deposition is for validation of the developed Sfp-PPtase assay.
Assay Buffer: 50 mM Hepes-Na pH 7.6, 10 mM MgCl2, 0.01% Nonidet P-40, and 0.01% BSA.
3 uL of Sfp-PPTase enzyme (final concentration 15 nM) and 1 uL of substrate mixture (final concentration for rhodamine-CoA and BHQ-2-YbbR 5 uM and 12.5 uM, respectively) dispensed in columns 1, 2, 5 - 48. Columns 1 and 2 used to generate neutral control (uninhibited reaction)
Three uL of reagents, consisting of buffer (in columns 3 and 4 as negative control) and Sfp-PPTase (in columns 1, 2, 5 - 48) were dispensed into 1,536-well Greiner black solid bottom plate. Compounds (23 nL) were transferred via Kalypsys pintool equipped with 1,536-pin array. The plate was incubated for 15 min at room temperature, followed by the addition of 1 uL substrate to start the reaction. The plate was then centrifuged at 1000 rpm for 15 seconds, and the fluorescence intensity recorded on a ViewLux High-throughput CCD imager (Perkin-Elmer) using standard BODIPY optics (525 nm excitation and 598 nm emission). The plate was then incubated for 30 minutes, and a second read on the ViewLux was performed. The fluorescence intensity difference over the 30-minute period was used to calculate the respective reaction rate for each well.
Potency is the fitted concentration of half-maximal effect.

SMILES | Potency | largest response in the series, negative = inhibition [%]
COc1ccc2[nH]c3c(C)c4cc[n+](C)cc4c(C)c3c2c1 | – | -11.7
COc1ccc2c(C(=O)c3ccc(C)cc3)n(CCC(N)=O)[n+]([O-])c2c1 | – | -4.94
O=C(Nc1cccc([N+](=O)[O-])c1)Nc1ccc(Cl)cn1 | – | 13.8
O=C(Oc1ccc(C(=S)N2CCOCC2)cc1)c1ccc(F)cc1 | 50.1 µM (active) | –
CCc1ccccc1NC(=O)CSc1nnc([C@@H](NC(=O)OC(C)(C)C)C(C)C)o1 | – | 0.218
Cc1ccc(C(=O)NCCNC(=O)c2ccccc2)cc1 | – | 10.8
CCOC(=O)Cc1csc(NC(=O)CSc2ccc(Br)cc2)n1 | – | 11.6
c1ccc(Cc2nn3c(Cn4cnc5ccccc54)nnc3s2)cc1 | – | -63.8
O=C(COC(=O)c1cccs1)NCc1cccs1 | – | 10.5
CC1(C)C2CCC1(CS(=O)(=O)NCCc1c[nH]c3ccccc13)C(=O)C2 (configuration not stated) | – | 3.13
COc1cccc(N(CC(=O)NC2CCCC2)C(=O)CCCC(=O)Nc2ccccn2)c1 | – | 7.32
S=c1[nH]nc(-c2ccncc2)n1/N=C/c1ccccc1Cl | – | -1.85
Cn1sc(=O)c2cc(S(=O)(=O)NC3CC3)ccc21 | 11.2 µM (active) | –
O=C(/C=C/c1ccc(Cl)cc1Cl)NCc1ccco1 | – | -1.31
CCOc1ccccc1N1CCN(C(=S)Nc2ccc(S(N)(=O)=O)cc2)CC1 | – | -3.97
O=[N+]([O-])c1ccc(N2CCN(c3ccc(O)cc3)CC2)c(Cl)c1 | 50.1 µM (active) | –
CCOc1ccccc1NC(=O)Cc1cccs1 | – | 13.9
Cc1ccc(C(=O)N/C(=C/c2ccco2)C(=O)NCCc2c[nH]c3ccccc23)cc1C | – | 21.3
CCCN(CCc1ccccc1)C1CCc2c(O)cccc2C1 (configuration not stated) | – | 21.2
O=c1oc2ccccc2c(NC2CCCCC2)c1NS(=O)(=O)c1ccc(Cl)cc1 | – | 4.82
COc1ccc(NC(=O)N2CCCC2C(=O)NCc2ccccc2Cl)cc1 (configuration not stated) | – | 1.27
CC1C(=O)C(C)C(c2ccc(O)cc2)NC1c1ccc(O)cc1 (configuration not stated) | – | 4.83
C=CCN1CCN(C(=O)CCCc2ccccc2)CC1 | – | 13.4
O=C(NCc1ccccc1)C(c1cccnc1)N(C(=O)c1csnn1)c1ccc(F)cc1 (configuration not stated) | – | 19.5

SMILES | Potency | largest response in the series, negative = inhibition [%]
COc1ccc(OC)c(CCNC(=O)CCn2ccc3cc(S(=O)(=O)N4CCCC4)ccc32)c1 | – | 4.91
COCCNC(=S)Nc1cc(S(=O)(=O)N2CCOCC2)ccc1N1CCCCC1 | 1 µM (active) | –
O=C(Nc1nc(-c2ccncc2)cs1)C1COc2ccccc2O1 (configuration not stated) | 8.91 µM (active) | –
O=C(O)CN1c2cccc3cccc(c23)S1(=O)=O | – | -16.8
C/C(=N\NC(=O)C(N)=O)c1ccc2c(c1)OCCO2 | – | -17.8
CCOC(=O)c1sc(=S)n(-c2cccc(OC)c2)c1N | 39.8 µM (active) | –
Cc1cc(=O)cc(C)[nH]1 | – | 15
O=C(/C=C/c1ccc(Cl)cc1Cl)c1cccnc1 | 31.6 µM (active) | –
COC(=O)c1ccc2ccccc2c1OC1OC(CO)C(O)C(O)C1NC(C)=O (configuration not stated) | – | 4.77
CCCn1c(SCC(N)=O)nnc1C(C)C | – | 10.5
CC(=O)Nc1cccc(C(=O)OCN2C(=O)c3ccccc3C2=O)c1 | – | 7.23
CCC/C(C)=N\Nc1nc2c(c(=O)n(C)c(=O)n2C)n1C | 39.8 µM (active) | –
COc1cccc(C2/C(=C(/O)c3ccc(F)cc3)C(=O)C(=O)N2CCN(C)C)c1 (configuration not stated) | – | -8.12
O=C(c1ccncc1)N1CCC2(CCN(Cc3cc(C(F)(F)F)cc(C(F)(F)F)c3)CC2)CC1 | – | 8.21
Cc1oc2c(F)c(F)c(F)c(F)c2c1S(=O)(=O)Nc1cccc(C(F)(F)F)c1 | – | 11.3
COc1ccc2c(c1)c1nc3n(c(=O)c1n2CC(=O)Nc1ccccc1)CCS3 | – | 1.1
O=C(c1cccc([N+](=O)[O-])c1)N1CCN(C(=O)c2ccco2)CC1 | – | 3.81
O=C1CSC(=S)N1c1ccc(O)cc1 | – | -9.51
CCOC(=O)c1c(NC(=S)NC(=O)c2ccco2)sc2c1CCCC2 | – | -0.0002
Cc1cc(SCC(=O)c2ccccc2)nc(SCC(=O)c2ccccc2)n1 | – | 11.4
CCN(CC(=O)N1CCCC1)S(=O)(=O)c1ccc(F)cc1 | – | 4.81
CC(C)(C)NS(=O)(=O)c1ccc(NC(=O)C2CCCO2)cc1 (configuration not stated) | – | 9.67
Cc1cc(C)c([N+](=O)[O-])cc1-c1ccc(/C=N/NC(=O)c2nonc2N)o1 | – | -8.88

Source: PubChem BioAssay AID1490 (National Center for Advancing Translational Sciences (NCATS), 2009)
